{"source": "paper PMC4336329", "about": "(PLoS ONE, 2015)", "note": "The whole screen tested about 310,000 compounds, of which about 2,200 (0.71%) showed an effect of 50% or more. Effects have a minus sign here. What follows is part of a selection rich in strong results, with near analogues and random picks from the rest."}
{"biological_target": "human ether-à-go-go-related gene (hERG) potassium channel (human, UniProt Q12809)", "sequence (Q12809 whole entry, looked up)": "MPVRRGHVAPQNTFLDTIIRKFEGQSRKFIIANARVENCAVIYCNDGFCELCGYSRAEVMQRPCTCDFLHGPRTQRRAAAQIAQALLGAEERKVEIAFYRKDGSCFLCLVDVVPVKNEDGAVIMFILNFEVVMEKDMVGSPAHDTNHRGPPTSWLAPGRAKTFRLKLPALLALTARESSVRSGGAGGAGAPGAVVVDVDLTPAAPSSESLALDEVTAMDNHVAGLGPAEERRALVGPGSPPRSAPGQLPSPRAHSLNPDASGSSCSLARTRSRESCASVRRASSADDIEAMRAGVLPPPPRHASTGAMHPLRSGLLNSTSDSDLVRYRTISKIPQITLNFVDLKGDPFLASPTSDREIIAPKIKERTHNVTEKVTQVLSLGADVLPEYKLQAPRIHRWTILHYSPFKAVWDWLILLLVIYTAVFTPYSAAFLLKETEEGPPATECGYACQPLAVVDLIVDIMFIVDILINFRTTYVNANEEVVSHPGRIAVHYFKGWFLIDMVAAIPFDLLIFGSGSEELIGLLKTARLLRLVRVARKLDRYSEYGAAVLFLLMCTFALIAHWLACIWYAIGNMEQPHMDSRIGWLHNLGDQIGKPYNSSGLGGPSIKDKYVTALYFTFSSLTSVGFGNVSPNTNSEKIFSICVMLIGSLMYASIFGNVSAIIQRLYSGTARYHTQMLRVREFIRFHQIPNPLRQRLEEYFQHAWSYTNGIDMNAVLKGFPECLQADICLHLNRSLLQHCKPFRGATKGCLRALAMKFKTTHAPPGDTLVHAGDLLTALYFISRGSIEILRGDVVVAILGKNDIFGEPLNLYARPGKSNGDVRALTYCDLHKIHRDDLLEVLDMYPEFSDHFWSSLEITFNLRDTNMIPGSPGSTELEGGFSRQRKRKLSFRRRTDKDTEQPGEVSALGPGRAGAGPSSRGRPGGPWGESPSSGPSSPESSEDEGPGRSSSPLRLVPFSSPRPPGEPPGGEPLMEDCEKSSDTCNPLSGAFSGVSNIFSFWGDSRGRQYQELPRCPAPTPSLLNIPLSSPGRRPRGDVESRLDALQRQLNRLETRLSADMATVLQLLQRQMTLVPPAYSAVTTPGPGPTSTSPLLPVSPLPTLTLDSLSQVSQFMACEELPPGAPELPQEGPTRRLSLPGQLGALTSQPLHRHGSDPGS", "experiment": "primary screen, population patch clamp on CHO cells stably expressing hERG; higher = less effect of the substance", "protocol": "Briefly, Chinese hamster ovary (CHO) cells stably expressing the hERG channel were dislodged from tissue culture flasks and dispensed into PPC plates. […] During the recording, background leak currents were estimated by a 100 ms step to -80 mV from an initial holding potential of -70 mV and subtracted from the subsequent current measurement. The campaign was conducted in two phases using slight differences in recording protocol. In the first phase, the initial voltage pulse used a 100 ms step to -30 mV from a holding potential of -70 mV, a 2 s conditioning step to +25 mV, and a 2 s test step to -30 mV. During the second phase of the screen, the potential during the conditioning step was raised to +45 mV. In both phases of the campaign, a secondary voltage pulse was applied using the same parameters as the second phase initial pulse. The initial and secondary pulses were applied in the absence of compound, and upon application of 1 μM and 10 μM test concentrations. Small molecule effects on hERG current density were quantified by […].", "units": {"hERG current change (%, negative = inhibition) at 1uM": "%"}}
{"smiles": "CCOCCCNc1nc(C(F)(F)F)nc2c1nnn2Cc1ccccc1Cl", "hERG current change (%, negative = inhibition) at 1uM": 15.9}
{"smiles": "Clc1ccc(SCCOCCN2CCCCCC2)cc1.O=C(O)C(=O)O", "hERG current change (%, negative = inhibition) at 1uM": -20.6}
{"smiles": "CC(NC(=O)c1cccc(S(=O)(=O)N(C)C)c1)c1nc2ccccc2[nH]1", "note": "(stereo not shown)", "hERG current change (%, negative = inhibition) at 1uM": 9.08}
{"smiles": "O=[N+]([O-])c1ccc(S(=O)(=O)N(CC(O)CN2CCCCC2)c2ccccc2)cc1", "note": "(stereo not shown)", "hERG current change (%, negative = inhibition) at 1uM": -80.4}
{"smiles": "Fc1ccc(N2Cc3ccsc3C=N2)cc1", "hERG current change (%, negative = inhibition) at 1uM": 9.09}
{"smiles": "O=C(CCCc1ccccc1)N1CCN(c2ccc([N+](=O)[O-])cc2)CC1", "hERG current change (%, negative = inhibition) at 1uM": -48.2}
{"smiles": "CCOC(=O)c1cnc2c(C)cccc2c1NCCc1ccc(OC)c(OC)c1", "hERG current change (%, negative = inhibition) at 1uM": -4.73}
{"smiles": "CCCc1nc2c(o1)CC(CC(C)SCC)CC2=O", "note": "(stereo not shown)", "hERG current change (%, negative = inhibition) at 1uM": -11.3}
{"smiles": "CCOC(=O)c1c(CN(CC)CC)n(-c2ccccc2)c2ccc(O)cc12", "hERG current change (%, negative = inhibition) at 1uM": -45.6}
{"smiles": "O=C(Nc1ccccc1Cl)c1cc(S(=O)(=O)N2CCCCC2)ccc1N1CCOCC1", "hERG current change (%, negative = inhibition) at 1uM": -5.21}
{"smiles": "NC(=O)NCCCC(NC(=O)c1ccc(C#CC2(O)CCCCC2)cc1)C(=O)O", "note": "(stereo not shown)", "hERG current change (%, negative = inhibition) at 1uM": 8.16}
{"smiles": "CC(C)c1nc2sc3c(c2c(=O)o1)CCCC3", "hERG current change (%, negative = inhibition) at 1uM": 9.49}
{"smiles": "Cc1ccc(S(=O)(=O)Cn2nnnc2C(CC(C)C)N2CCN(C(=O)c3ccco3)CC2)cc1.Cl", "note": "(stereo not shown)", "hERG current change (%, negative = inhibition) at 1uM": 7.63}
{"smiles": "C[C@H]1CN=C2N(CCNC(=O)CCC3CCCCC3)[C@H](Cc3ccc(O)cc3)CN21", "hERG current change (%, negative = inhibition) at 1uM": 14.3}
{"smiles": "Nc1ccc(OCc2ccccc2)cc1", "hERG current change (%, negative = inhibition) at 1uM": 10.7}
{"smiles": "COc1ccc(-n2c(Cc3cccn3C)nnc2SCC(=O)Nc2cccc(NC(C)=O)c2)cc1", "hERG current change (%, negative = inhibition) at 1uM": 3.64}
{"smiles": "CC1CCCCN1C(=O)CN1CCC(c2nc3ccc(Cl)cc3[nH]2)CC1", "note": "(stereo not shown)", "hERG current change (%, negative = inhibition) at 1uM": 1.51}
{"smiles": "Cc1ccc(C(=O)N(C)Cc2ccc(N3CCOCC3)cc2)cc1S(=O)(=O)NCc1ccccc1", "hERG current change (%, negative = inhibition) at 1uM": 1.2}
{"smiles": "OC1CCN(C(c2ccc3ncccc3c2)c2nnnn2C2CCCCC2)CC1", "note": "(stereo not shown)", "hERG current change (%, negative = inhibition) at 1uM": -5.3}
{"smiles": "CCCn1c2ccccc2c2cnn(CC(=O)NC3CCCCC3)c(=O)c21", "hERG current change (%, negative = inhibition) at 1uM": 10.5}
{"smiles": "CCCc1c(C)[nH]c2nc3ccccc3n2c1=O", "hERG current change (%, negative = inhibition) at 1uM": 11.4}
{"smiles": "N=c1c(C(=O)NCc2ccc(F)cc2)cc2c(=O)n3ccccc3nc2n1CC1CCCO1", "note": "(stereo not shown)", "hERG current change (%, negative = inhibition) at 1uM": -85.3}
{"smiles": "COc1cc(C)c(CN2CCN(CC(=O)Nc3ccccc3C(=O)NC3CC3)CC2)cc1OC", "hERG current change (%, negative = inhibition) at 1uM": -87.6}
{"smiles": "CCOc1cccc(NC(=O)C2CC(=O)N(C)C(=Nc3cccc(F)c3)S2)c1", "note": "(stereo not shown)", "hERG current change (%, negative = inhibition) at 1uM": 9.17}
{"smiles": "COc1ccccc1CCNC(=O)c1ccc(OC)c(OC2CCN(C(C)C)CC2)c1", "hERG current change (%, negative = inhibition) at 1uM": -4.22}
{"smiles": "Fc1ccc(OCCOCCN2CCNCC2)cc1.O=C(O)C(=O)O", "hERG current change (%, negative = inhibition) at 1uM": 10.4}
{"smiles": "COc1ccc(C(=O)NC2CC2)cc1OC1CCN(C(C)CSC)CC1", "note": "(stereo not shown)", "hERG current change (%, negative = inhibition) at 1uM": -54.2}
{"smiles": "O=C(NCCCn1ccnc1)c1ccc(N2CCCCC2)c([N+](=O)[O-])c1", "hERG current change (%, negative = inhibition) at 1uM": -54.1}
{"smiles": "CC(C)CCN1CCN(CC#Cc2ccccc2)CC1CCO", "note": "(stereo not shown)", "hERG current change (%, negative = inhibition) at 1uM": 4.3}
{"smiles": "CCOc1ccc(C(=O)N2CCCC2)cc1", "hERG current change (%, negative = inhibition) at 1uM": 10.9}
{"smiles": "Cl.O=[N+]([O-])c1ccc(CN2CCN(c3ccc4ccccc4n3)CC2)cc1", "hERG current change (%, negative = inhibition) at 1uM": -1.76}
{"smiles": "Cn1cc(-c2nnnn2-c2ccccc2)c(=O)c2ccccc21", "hERG current change (%, negative = inhibition) at 1uM": 1.73}
{"smiles": "COc1ccccc1N1CCc2c(C)nc3c(OC)cccc3c21", "hERG current change (%, negative = inhibition) at 1uM": -23.1}
{"smiles": "Cc1cccn2c(=O)c3cc(C(=O)NCc4ccco4)c(=N)n(CCOCCO)c3nc12", "hERG current change (%, negative = inhibition) at 1uM": -63.3}
{"smiles": "Cl.O=C(NC(=S)NC1CCN(Cc2ccccc2)CC1)c1ccc(F)cc1", "hERG current change (%, negative = inhibition) at 1uM": -57.5}
{"smiles": "COc1ccc(Br)cc1C(=O)Nc1ccccc1N1CCN(C(=O)c2ccccc2)CC1", "hERG current change (%, negative = inhibition) at 1uM": 7.55}
{"smiles": "CN1/C(=C\\C=O)C(C)(C)c2ccccc21", "hERG current change (%, negative = inhibition) at 1uM": 3.65}
{"smiles": "Cc1ccc(C(=O)N/C(=C/c2ccco2)C(=O)NCCCn2ccnc2)cc1", "hERG current change (%, negative = inhibition) at 1uM": -62.5}
{"smiles": "CCOC(=O)/C=C/C(=O)Nc1ccc(S(=O)(=O)Nc2cc(C)on2)cc1", "hERG current change (%, negative = inhibition) at 1uM": 10.3}
{"smiles": "CCOc1ccccc1CN1CCN(Cc2[nH]c3ccccc3c2C)CC1CCO", "note": "(stereo not shown)", "hERG current change (%, negative = inhibition) at 1uM": -13}
{"smiles": "Cc1ccc(C)c(CN2C(=O)CSc3ccc(C(=O)NCCN4CCOCC4)cc32)c1", "hERG current change (%, negative = inhibition) at 1uM": 20.1}
{"smiles": "COc1ccc(NC(=S)N2CCNC(=O)C2CC(=O)Nc2cccc(Cl)c2C)cc1", "note": "(stereo not shown)", "hERG current change (%, negative = inhibition) at 1uM": -5.98}
{"smiles": "O=C1C2CCCCN2C(=O)N1CCN1CCN(c2ccc([N+](=O)[O-])cc2)CC1", "note": "(stereo not shown)", "hERG current change (%, negative = inhibition) at 1uM": -69.7}
{"smiles": "OCC1(Cc2ccccc2Cl)CCN(C/C=C/c2ccccc2)CC1", "hERG current change (%, negative = inhibition) at 1uM": -27.8}
{"smiles": "COc1ccc(/C(C)=N/Nc2ccc(C(=O)O)cc2)cc1OC.O=S(=O)(O)O", "hERG current change (%, negative = inhibition) at 1uM": 11.7}
{"smiles": "Cn1c(SCCCC(=O)c2ccccc2)nnc1-c1ccncc1", "hERG current change (%, negative = inhibition) at 1uM": -24.9}
{"smiles": "CN(C)S(=O)(=O)c1ccc(C(=O)OCCCN=C2NS(=O)(=O)c3ccccc32)cc1", "hERG current change (%, negative = inhibition) at 1uM": -5.83}
{"smiles": "N=c1c2c(ncn1Cc1ccco1)Oc1c(ccc3ccccc13)C2c1ccccc1", "note": "(stereo not shown)", "hERG current change (%, negative = inhibition) at 1uM": 1.59}
{"smiles": "O=c1cc2oc3cc(O)c(O)cc3c(-c3ccccc3[N+](=O)[O-])c-2cc1O", "hERG current change (%, negative = inhibition) at 1uM": 8.61}
{"smiles": "NC(=O)CSc1nnc(Cc2csc(Nc3ccc(F)cc3)n2)n1Cc1ccccc1", "hERG current change (%, negative = inhibition) at 1uM": 11.5}
{"smiles": "CC1CC(C)CN(CC(=O)c2cccs2)C1", "note": "(stereo not shown)", "hERG current change (%, negative = inhibition) at 1uM": -7.65}
{"smiles": "OCCC1CN(Cc2cccn2-c2nccs2)CCN1Cc1ccccc1", "note": "(stereo not shown)", "hERG current change (%, negative = inhibition) at 1uM": -21.7}
{"smiles": "COc1ccc(NC(=S)N(CCCN2CCCC(C)C2)Cc2cccs2)cc1", "note": "(stereo not shown)", "hERG current change (%, negative = inhibition) at 1uM": -62.4}
{"smiles": "Cc1nn2c(NCCOCCO)c3c(nc2c1-c1ccccc1)CCCC3", "hERG current change (%, negative = inhibition) at 1uM": -75.3}
{"smiles": "O=C(CCN1C(=O)C2C3C=CC(C3)C2C1=O)N1CCN(c2ccc([N+](=O)[O-])cc2)CC1", "note": "(stereo not shown)", "hERG current change (%, negative = inhibition) at 1uM": -49.5}
